HP1b chromo inh: HTS for Inhibitors of HP1-beta Chromodomain Interactions with Methylated Histone Tails | AlphaScreen HP1-beta / biotin-H3K9me3 peptide binding | Potency, µM (doses to about 114 µM), inactives show top-dose activity change, negative = inhibition, usual class: inhibitors | hit rate 0.56% among 390,000 | AID 540317, 2011 | Chromobox protein homolog 1 (Homo sapiens), P83916; further: nearly all actives have a fitted effect of over 70% in size
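AlphaScreen: HP1-beta (50 nM) preformed 30 min with biotin-H3(1-18)K9me3 peptide (50 nM) in PBS pH 7.4, 0.01% Tween-20. Compound added for 30 min at RT, then streptavidin donor/nickel chelate acceptor beads (10 ug/mL) for 30 min.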
PLK1 PBD inh: qHTS for Inhibitors of PLK1-PDB (polo-like kinase 1 - polo-box domain): Primary Screen. hit rate 2.8% among 360,000. Plk1 PBD binding of FITC phosphopeptide, fluorescence polarization. Serine/threonine-protein kinase PLK1 (Homo sapiens), P53350. Potency, µM, for inactives: max response, negative = inhibition, actives largely listed as inhibitors; further: series mostly up to about 57 µM; on the % scale 0 is the no-effect control and ±100 the full control effect; nearly all actives have a fitted effect of over 65% in size
JMJD2A Tudor inh: qHTS Assay for Inhibitors of JMJD2A-Tudor Domain; Lysine-specific demethylase 4A (Homo sapiens), O75164; hit rate 4.4% among 390,000; Potency, µM (series often up to 114 µM), for inactives: top-dose activity change, negative = inhibition, usual class: inhibitors; AlphaScreen JMJD2A-Tudor / H3K4me3 peptide binding; further: on the % scale 0 is the no-effect control and ±100 the full control effect; nearly all actives have a fitted effect of over 50% in size
BAZ2B inh: qHTS Assay for Inhibitors of BAZ2B. Potency, µM (titrated, usually from 114 µM), for the others: at the highest dose activity change, negative = inhibition, hits mostly inhibitors. Bromodomain adjacent to zinc finger domain protein 2B (Homo sapiens), Q9UIF8. AlphaScreen BAZ2B-H3K14Ac peptide displacement. hit rate 4.4% among 360,000. AID 504333, 2011; further: on the % scale 0 is the no-effect control and ±100 the full control effect; nearly all actives have a fitted effect of over 60% in size
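Protein-peptide AlphaScreen: BAZ2B 50 nM, b-H3K14Ac 50 nM, 1x PBS pH 7.4 + 0.01% Tween-20. Preincubation 30 min RT; cpd 30 min RT (top 110 uM); beads 20 min RT, light-protected.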
G9a block: qHTS Assay for Inhibitors of Histone Lysine Methyltransferase G9a; G9a H3K9 monomethylation, AlphaScreen, 2 h; Potency, µM (doses to about 102 µM), for the others: at the highest dose activity, negative = inhibition, actives largely listed as inhibitors; Histone-lysine N-methyltransferase EHMT2 (Homo sapiens), Q96KQ7; hit rate 8.8% among 350,000; further: on the % scale 0 is the no-effect control and ±100 the full control effect; nearly all actives have a fitted effect of over 75% in size
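AlphaScreen read-out: biotin-H3K9 peptide (500 nM) methylation by 20 nM enzyme with 20 uM SAM, 2 h at room temperature after 15 min compound preincubation; anti-monomethyl H3K9 antibody plus donor/acceptor beads, 10 min dark.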
Sfp PPTase inh: qHTS Assay for Inhibitors of Bacillus subtilis Sfp phosphopantetheinyl transferase (PPTase); hit rate 3.5% among 310,000; Potency, µM, without a hit: largest response in the series, negative = inhibition, usual class: inhibitors; 4'-phosphopantetheinyl transferase ffp (Bacillus subtilis), Q9F4F7; Biochemical Sfp PPTase activity, qHTS; AID 1490, 2009;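 further: the enzyme is Sfp with the accession as filed and its product quenches rhodamine fluorescence; 0% = enzyme reaction without inhibitor and -100% = no enzyme wells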
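Step 1, compound plus 15 nM Sfp-PPTase, 15 min, room temperature. Step 2, add rhodamine-CoA (5 uM) and BHQ-2-YbbR (12.5 uM). Step 3, read 525/598 nm fluorescence at 0 and 30 min.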
Numbers without * were called inactive; ? = inconclusive; / = no result given; [ ] = dose if it differs, or a comment. This is a sample that favours compounds with a hit; in the whole collection about 12% have one here. The call rests on the fitted dose curve; in most records, active means well fitted curve in the direction sought with a large enough effect; inconclusive means small, poorly fitted or top-dose-only effect, or another doubt; inactive means no such curve, though single readings can be large; an effect the other way counts as inactive or inconclusive. Potency means the concentration at half of the fitted maximal effect.

SMILES | HP1b chromo inh | PLK1 PBD inh | JMJD2A Tudor inh | BAZ2B inh | G9a block | Sfp PPTase inh
O=C1CSC(c2ccco2)N1 (stereo unspecified) | 27% | -8% | -4% | 1% | 79µM* | -3%
O=C(O)/C=C\C(=O)NNC(=O)c1cc(-c2ccccc2)n[nH]1 | 20% | -11% | 25µM* | 28µM* | / | 50µM*
Nc1cc(N)nc(SCC(=O)c2ccccc2)n1 | -19% | 24µM* | -17% | 0% | 9%[12.7 µM] | 9%
CC1=C(C#N)C(c2cccnc2)C2=C(N1)c1ccccc1C2=O (stereo unspecified) | 12% | -12% | -9% | -35% | 35µM* | 16%
Cc1cc(/C=C(\C#N)C(N)=O)c(C)n1-c1ccc(N2CCOCC2)c([N+](=O)[O-])c1 | ? | 2% | ? | ? | ? | -17%
CC1(C)Cc2c(C#N)c(N)sc(=S)c2CO1 | -1% | -11% | ? | ? | 7.9µM* | 45µM*
Cc1ccccc1OCc1n[nH]c(=S)n1-c1ccccc1 | 16% | -12% | -34% | -31% | 10µM* | 6%
Clc1ccc(OCc2nnc(SCCN3CCCCC3)n2Cc2ccco2)cc1 | 13% | -13% | ? | 89µM* | ? | 25µM*
O=C(CN1C(=O)/C(=C2\SC(=S)N(C3CCS(=O)(=O)C3)C2=O)c2ccccc21)Nc1ccc(F)cc1 (stereo unspecified) | -24% | -10% | -17% | -20% | 20µM* | -24%
COc1ccc(-c2cc(-c3c(O)c(OC)c4occc4c3OC)[nH]n2)cc1 | 0% | 4% | ? | -37% | 15%[12.7 µM] | ?
CCOC(=O)C1CCN(Cc2ccc(OC)c(OCc3ccccc3)c2)CC1 | 2% | -10% | -30% | 56µM* | 28µM* | -17%
Cc1ccccc1NS(=O)(=O)c1ccc2[nH]cc(C(=O)NCCc3ccccc3)c(=O)c2c1 | 29% | / | -17% | ? | -4%[12.7 µM] | /
CCc1ccccc1NC(=O)Cn1nnc(C(=O)NCc2ccco2)c1N | 10% | / | -14% | / | 6%[59 µM] | /
CCCC(O)(CCC)C(=O)NN1CCCCC1 | -9% | 19µM* | ? | -1% | 26%[0.501 µM] | 1%
O=C(OCCCN1CCOCC1)c1ccc(O)c(O)c1 | 22% | -7% | 32µM* | -29% | 13µM* | ?
NC(=O)CN(C/C=C/c1ccccc1)C/C=C/c1ccccc1 | ? | -13% | 20µM* | ? | / | -30%
COc1ccc(N2C(=O)CC(NCCNc3ccc([N+](=O)[O-])cn3)C2=O)cc1 (stereo unspecified) | 23% | -10% | -18% | -22% | 6.3µM* | -10%
COc1ccc(CCNC(=O)c2cnc3sc(N4CCCC4)nn3c2=O)cc1OC | 24% | / | -9% | -21% | 7%[59 µM] | /
COC(=O)c1ccc(Cn2cc([N+](=O)[O-])cn2)cc1 | 28% | -4% | 1% | -15% | -2% | 18%
NC(=O)[C@@H]1CCCN1C(=O)C(Cc1cnc[nH]1)NC(=O)C1CCC(=O)N1 (stereo partly specified) | / | / | / | / | / | 4%
O=[N+]([O-])c1ccc(C=NNc2ccc(S(=O)(=O)O)cc2)cc1 | 2%[57 µM] | -6% | 79µM* | / | / | /
Cc1ccc(-c2nnc(SCC(=O)NC3CCCC3)nc2-c2ccc(C)cc2)cc1 | 18% | / | -24% | -16% | -33%[59 µM] | /
COc1ccccc1CNS(=O)(=O)c1ccc2[nH]cc(C(=O)O)c(=O)c2c1 | ? | -28% | 40µM* | -10% | -21%[59 µM] | 14%
Cc1noc(C)c1COC(=O)c1ccc2c(c1)S(=O)(=O)c1ccccc1C2=O | -7% | -6% | -29% | ? | 32µM* | 1%
O=C(O)Cn1cc(/C=N/Nc2ccc([N+](=O)[O-])cn2)c2ccccc21 | ? | -1% | ? | ? | 45µM* | ?
SMILES | HP1b chromo inh | PLK1 PBD inh | JMJD2A Tudor inh | BAZ2B inh | G9a block | Sfp PPTase inh
COc1ccc2c(c1)O[C@@H](c1cccc(C(F)(F)F)c1)[C@H](OC(=O)NCc1ccc3c(c1)OCO3)C2=O | / | / | / | / | / | 1%
CCOc1ccc2c(c1)C(C)=CC(C)(C)N2C(=O)Nc1ccccc1 | ? | -9% | 56µM* | 50µM* | 50µM* | ?
O=C(CCC1N=C2c3ccccc3N=C(SCc3ccccc3Cl)N2C1=O)NCCc1ccccc1 (stereo unspecified) | 77% | / | -4% | 24% | ? | /
C=CCNC(=O)c1cc2cc(Cl)ccc2nc1N | / | -6% | / | / | / | /
N#CCCCN1C(=O)C(O)(CC(=O)c2ccc3c(c2)OCCO3)c2ccccc21 (stereo unspecified) | 17% | -5% | -17% | 8% | 35µM* | 17%
Cc1ccc(S(=O)(=O)N2CCOCC2)cc1C(=O)Nc1ccccc1C(=O)O | 30% | / | -15% | -13% | -1%[59 µM] | /
N/C(=N\OS(=O)(=O)c1ccc(Cl)cc1)c1cccnc1 | 42% | -6% | -3% | 0% | ? | -3%
COc1ccc(-c2ncc(CN3CCC(CO)(Cc4cccc(OC)c4)CC3)cn2)cc1 | 15% | -14% | -23%[11.4 µM] | -23% | ? | 14%
C[C@H]1[C@H](C)CC[C@]2(C(=O)O)CC[C@]3(C)C(=CCC4[C@@]5(C)CC[C@H](O)C(C)(C)[C@@H]5CC[C@]43C)[C@H]12 (stereo partly specified) | / | / | / | / | / | 45%
O=C(NC(Cc1ccccc1)C(=O)O)/C(=C\c1ccc(Cl)cc1)NC(=O)c1ccco1 (stereo unspecified) | 45% | -12% | -8% | -15% | 79µM* | 18%
Cc1ccc(/C=N/N2CCOCC2)s1 | 22% | -4% | -23% | -30% | 6% | 10%
COc1ccc(OC)c(NC(=O)c2cccc(Cn3cc(Br)c([N+](=O)[O-])n3)c2)c1 | -7% | -3% | -27% | -11% | 2.5µM* | -12%
COCCn1c(C(=O)N2CCCC2)cc2c1C[C@H]1CN(C(=O)c3ccccc3)[C@@](Cc3ccc(OC)cc3)(C(=O)OC)[C@@H]21 | / | / | / | / | / | 7%
COc1cc(-c2cc(OC)c3c(C)oc(C)c3c(=O)c2)ccc1OC(=O)c1cccc(C)c1 | 22% | / | -26% | -34% | ? | /
COc1ccc(S(=O)(=O)N2CCCC(C(=O)N3CCN(Cc4ccccc4)CC3)C2)cc1Cl (stereo unspecified) | / | -11% | / | / | / | /
COc1ccc(S(=O)(=O)N2CCC(C(=O)N[C@@H](C)C(=O)NCc3cccc(OC)c3)CC2)cc1 | 45% | -1% | -1% | 0% | 43% | 7%
COc1ccc(C(=O)c2ccc(O)cc2)c(O)c1O | / | / | / | / | / | 28µM*
Cc1cc2c(s1)c1cnn(Cc3cc(F)c(F)c(F)c3)c(=O)c1n2C | / | / | -19% | / | / | /
Cn1ncc(Cl)c1C(=O)N/N=C/c1ccccn1 | 22% | -3% | ? | 22µM* | 61%[59 µM] | ?
COc1ccc(-c2cc(-c3c(O)c(OC)c4occc4c3OC)[nH]n2)cc1OC | ? | -4% | 56µM* | ? | -6%[0.0925 µM] | -15%
